Experimental data taken from PubChem BioAssay (NCI).
This is part of a sample that, as a whole, favours compounds with a hit. Of some 83,000 tested, about 20% had one in any assay.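 Method: cells in 96-well plates; compound added at one concentration; 48 h incubation; percent growth measured; values under 10 scored active.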 Calls of active or inactive are those of the source.

Tested on: IGROV1 ovarian
Assay: NCI-60 one-dose screen, 48 h (100 = growth as untreated, 0 = no growth, -100 = all killed)
Details: 10 µM unless noted

SMILES	growth
CC(C)=CCC[C@](C)(O)[C@H]1CC[C@]2(C)[C@@H]1CC[C@@H]1[C@@]3(C)C/C(=C/c4ccccc4)C(=O)C(C)(C)[C@@H]3CC[C@]12C	101% (inactive)
O=C1Nc2ccccc2/C1=C\c1c(-c2ccc(F)cc2)nc2ccccn12	57.1% (inactive)
CC(c1ccccc1)C(C(=O)c1ccccc1)c1ccccc1 (stereo unspecified)	99.5% (inactive)
CC(=O)[C@H]1CCC/C=C/[C@@H]2C[C@H](O)C[C@H]2[C@H](O)/C=C/C(=O)O1	-5.3% (active)
O=C1C=CC(=O)N1c1cccc(Cl)c1	117% (inactive)
COc1cc(/C=C\c2cc(/C=C\c3ccc(O)c(OC)c3)n(C(=O)COc3ccccc3)n2)ccc1O	8.43% (active)
N#C/C(=C\c1cccc(C#N)c1)c1ccccc1	107% (inactive)
COc1cc2cc(Oc3cccc(NC(=O)Nc4cc(C(F)(F)F)cc(C(F)(F)F)c4)c3)c(C)nc2cc1OC	19.8% (inactive)
Cc1ccc(-n2nc3c(c(C#N)c2=O)CC(c2ccccc2[N+](=O)[O-])C([N+](=O)[O-])=C3O)cc1 (stereo unspecified)	86.2% (inactive)
CCN(c1ccccc1)S(=O)(=O)c1cc([N+](=O)[O-])ccc1Cl	54% (inactive)
Cc1nc2sccn2c1-c1cn2ccsc2n1	14.3% (inactive)
Cc1cc(Cl)nc(N(CCNc2ccnc3cc(Cl)ccc23)Cc2ccccn2)n1	57.5% (inactive)
CSc1nc2sc3cccc(Cl)c3n2c(=N)c1C#N	93.4% (inactive)
COc1ccc(C(=O)CC#N)cc1	123% (inactive)
COC(=O)C(CC=O)C(=O)C(=O)Nc1cccc(C(F)(F)F)c1 (stereo unspecified)	102% (inactive)
COc1cc(/C=C\c2cc(OC)c(OC)c(OC)c2)cc(N)c1OC	74.6% (inactive)
CC1(C)NCCC[C@]2(C)[C@H]3CC[C@@H]4[C@H]5[C@H](C(=O)/C=C/c6ccco6)CC[C@]5(CO)CC[C@@]4(C)[C@]3(C)CC[C@@H]12	89.5% (inactive)
O=C(/C=C/c1c(-c2ccc(Cl)cc2)nn(-c2ccccc2)c1C(F)(F)F)c1ccc(Cl)cc1	102% (inactive)
Cn1cc(-c2csc(-c3c[nH]c4ccccc34)n2)c2ccnc(Cl)c21	91.8% (inactive)

SMILES	growth
O=C1CC(=O)OC(c2ccc([N+](=O)[O-])cc2)O1	-59.6% (active)
C=CCn1c(-c2ccc(-c3nc4ccc(C)cc4[nH]3)cc2)n[nH]c1=S	97.9% (inactive)
Cn1cc(-c2nc(-c3c[nH]c4c(Cl)nccc34)cs2)c2cc(Br)ccc21	102% (inactive)
COc1cc(C2C3=C(COC3=O)N(CCO)c3cc4c(cc32)OCO4)cc(OC)c1OC (stereo unspecified)	19.1% (inactive)
CC(C)c1ccc(Nc2ccc3c(OCCCN4CCN(C)CC4)cccc3n2)cc1	83.1% (inactive)
COc1cc(NC(=O)CSc2nc3ccc(C)cc3c(=O)n2Cc2ccccc2)cc(OC)c1OC	74.3% (inactive)
N#Cc1c(-c2cccc([N+](=O)[O-])c2)nc(SCC(=O)c2ccc(Cl)cc2)[nH]c1=O	104% (inactive)
COc1cc(CC(=O)n2ncc3ccc(N)cc32)cc(OC)c1OC	90.7% (inactive)
Oc1ccc(C2c3ccccc3Oc3ccccc32)c2cccnc12	20.4% (inactive)
COc1cc(C2C3=C(COC3=O)N(CCO)c3cc4c(cc32)CCC4)cc(OC)c1OC (stereo unspecified)	8.46% (active)
Cc1ccc(-c2nc3ccccn3c2/C=C2/C(=O)Nc3cc(Cl)ccc32)cc1	81.3% (inactive)
CCNc1nc2ccc(Nc3ccnc4cc(Cl)ccc34)cc2[nH]1	91.3% (inactive)
N#CC(C(=O)/C(=N/NC(=O)c1ccccc1O)C(C#N)c1ccccc1)c1ccccc1 (stereo unspecified)	37.7% (inactive)
C#Cc1cccc(NC(=O)c2cccc(NC(=O)CCl)c2)c1	-53.5% [8.25 µM] (active)
Cc1nc2ccc(Cl)cn2c1-c1nnc(SCc2ccc([N+](=O)[O-])cc2)o1	62.3% (inactive)
Cc1c2cc[nH]c(=O)c2c(C)c2c1[nH]c1cc(OCCN3CCN(C)CC3)ccc12	20.2% (inactive)
Cc1cc2c(c(C)c1Cl)C(=O)/C(=C/c1ccc(O)c(O)c1)O2	96.9% (inactive)
O=C1/C=C/[C@@H](O)[C@@H]2C[C@@H](O)C[C@H]2/C=C/CCC[C@H](CCc2ccc3ncccc3c2)O1	-4.38% (active)
COc1ccc(-c2cnc3c(-c4cccc5ncccc45)cnn3c2)cc1	45.1% (inactive)

Tested on: OVCAR-3 ovarian
Assay: as above
Details: 10 µM unless noted

SMILES	growth
CC(C)=CCC[C@](C)(O)[C@H]1CC[C@]2(C)[C@@H]1CC[C@@H]1[C@@]3(C)C/C(=C/c4ccccc4)C(=O)C(C)(C)[C@@H]3CC[C@]12C	103% (inactive)
O=C1Nc2ccccc2/C1=C\c1c(-c2ccc(F)cc2)nc2ccccn12	62.1% (inactive)
CC(c1ccccc1)C(C(=O)c1ccccc1)c1ccccc1 (stereo unspecified)	110% (inactive)
CC(=O)[C@H]1CCC/C=C/[C@@H]2C[C@H](O)C[C@H]2[C@H](O)/C=C/C(=O)O1	-31.1% (active)
O=C1C=CC(=O)N1c1cccc(Cl)c1	90.1% (inactive)
COc1cc(/C=C\c2cc(/C=C\c3ccc(O)c(OC)c3)n(C(=O)COc3ccccc3)n2)ccc1O	-4.46% (active)
N#C/C(=C\c1cccc(C#N)c1)c1ccccc1	105% (inactive)
COc1cc2cc(Oc3cccc(NC(=O)Nc4cc(C(F)(F)F)cc(C(F)(F)F)c4)c3)c(C)nc2cc1OC	1.71% (active)
Cc1ccc(-n2nc3c(c(C#N)c2=O)CC(c2ccccc2[N+](=O)[O-])C([N+](=O)[O-])=C3O)cc1 (stereo unspecified)	87.5% (inactive)
CCN(c1ccccc1)S(=O)(=O)c1cc([N+](=O)[O-])ccc1Cl	74.7% (inactive)
Cc1nc2sccn2c1-c1cn2ccsc2n1	85.8% (inactive)
Cc1cc(Cl)nc(N(CCNc2ccnc3cc(Cl)ccc23)Cc2ccccn2)n1	3.13% (active)
CSc1nc2sc3cccc(Cl)c3n2c(=N)c1C#N	110% (inactive)
COc1ccc(C(=O)CC#N)cc1	112% (inactive)
COC(=O)C(CC=O)C(=O)C(=O)Nc1cccc(C(F)(F)F)c1 (stereo unspecified)	106% (inactive)
COc1cc(/C=C\c2cc(OC)c(OC)c(OC)c2)cc(N)c1OC	99.6% (inactive)
CC1(C)NCCC[C@]2(C)[C@H]3CC[C@@H]4[C@H]5[C@H](C(=O)/C=C/c6ccco6)CC[C@]5(CO)CC[C@@]4(C)[C@]3(C)CC[C@@H]12	92.6% (inactive)
O=C(/C=C/c1c(-c2ccc(Cl)cc2)nn(-c2ccccc2)c1C(F)(F)F)c1ccc(Cl)cc1	95.3% (inactive)
Cn1cc(-c2csc(-c3c[nH]c4ccccc34)n2)c2ccnc(Cl)c21	81% (inactive)

SMILES	growth
O=C1CC(=O)OC(c2ccc([N+](=O)[O-])cc2)O1	-60.6% (active)
C=CCn1c(-c2ccc(-c3nc4ccc(C)cc4[nH]3)cc2)n[nH]c1=S	112% (inactive)
Cn1cc(-c2nc(-c3c[nH]c4c(Cl)nccc34)cs2)c2cc(Br)ccc21	111% (inactive)
COc1cc(C2C3=C(COC3=O)N(CCO)c3cc4c(cc32)OCO4)cc(OC)c1OC (stereo unspecified)	-27.6% (active)
CC(C)c1ccc(Nc2ccc3c(OCCCN4CCN(C)CC4)cccc3n2)cc1	79.4% (inactive)
COc1cc(NC(=O)CSc2nc3ccc(C)cc3c(=O)n2Cc2ccccc2)cc(OC)c1OC	43.8% (inactive)
N#Cc1c(-c2cccc([N+](=O)[O-])c2)nc(SCC(=O)c2ccc(Cl)cc2)[nH]c1=O	103% (inactive)
COc1cc(CC(=O)n2ncc3ccc(N)cc32)cc(OC)c1OC	108% (inactive)
Oc1ccc(C2c3ccccc3Oc3ccccc32)c2cccnc12	56.5% (inactive)
COc1cc(C2C3=C(COC3=O)N(CCO)c3cc4c(cc32)CCC4)cc(OC)c1OC (stereo unspecified)	-33.4% (active)
Cc1ccc(-c2nc3ccccn3c2/C=C2/C(=O)Nc3cc(Cl)ccc32)cc1	93.7% (inactive)
CCNc1nc2ccc(Nc3ccnc4cc(Cl)ccc34)cc2[nH]1	107% (inactive)
N#CC(C(=O)/C(=N/NC(=O)c1ccccc1O)C(C#N)c1ccccc1)c1ccccc1 (stereo unspecified)	68.7% (inactive)
C#Cc1cccc(NC(=O)c2cccc(NC(=O)CCl)c2)c1	-71.3% [8.25 µM] (active)
Cc1nc2ccc(Cl)cn2c1-c1nnc(SCc2ccc([N+](=O)[O-])cc2)o1	66.8% (inactive)
Cc1c2cc[nH]c(=O)c2c(C)c2c1[nH]c1cc(OCCN3CCN(C)CC3)ccc12	17.1% (inactive)
Cc1cc2c(c(C)c1Cl)C(=O)/C(=C/c1ccc(O)c(O)c1)O2	109% (inactive)
O=C1/C=C/[C@@H](O)[C@@H]2C[C@@H](O)C[C@H]2/C=C/CCC[C@H](CCc2ccc3ncccc3c2)O1	-17.5% (active)
COc1ccc(-c2cnc3c(-c4cccc5ncccc45)cnn3c2)cc1	57.7% (inactive)
